High-throughput results: PubChem BioAssay, National Center for Advancing Translational Sciences (NCATS)
In the library only some 18% were active in any assay of this set; here they are far more common.
GCN5L2 inh: qHTS Assay for Inhibitors of GCN5L2; Histone acetyltransferase KAT2A (Homo sapiens), Q92830; GCN5L2 HAT assay, ThioGlo1 CoA-SH fluorescence; Potency, µM (series often up to 58.9 µM), for inactives: at the top dose activity change, negative = inhibition, hits mostly inhibitors; actives 0.21% (n = 390,000)
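Enzyme at 20nM final was mixed with library compounds for 15 min at room temperature. Peptide H3(1-25) at 75uM, acetyl-CoA at 70uM and ThioGlo1 at 50uM were then added. Plates were read immediately and after 20 min (Ex340nm/Em540nm).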
TDP1 block: qHTS Assay for Inhibitors of Tyrosyl-DNA Phosphodiesterase (TDP1); Tyrosyl-DNA phosphodiesterase 1 (Homo sapiens), Q9NUW8; recombinant TDP1, AlphaScreen DNA substrate cleavage; Potency, µM (series often up to 130 µM), for inactives: at the top dose activity change, negative = inhibition, most hits filed as inhibitors; actives 0.28% (n = 350,000); AID 485290, 2010; note: nearly all actives have a fitted effect of over 40% in size
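Tdp1 1 nM final; 15 min RT w/ cpd; substrate 15 nM, 5 min; beads 10 ug/ml, 10 min; AlphaScreen read. Neg ctrl: no enzyme.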
TDP1 cell CPT: qHTS for Inhibitors of human tyrosyl-DNA phosphodiesterase 1 (TDP1): qHTS in cells in presence of CPT; chicken DT40 Tdp1-/-;hTDP1 cells + 20 nM CPT, ATP luminescence, 48 h; Potency, µM (highest dose often 46.2 µM), for the others: top-dose activity change, negative = growth inhibition, hits mostly inhibitors; actives 12% (n = 420,000); AID 686979, 2013; note: nearly all actives have a fitted effect of over 55% in size
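Chicken DT40 Tdp1-/- cells complemented with human TDP1, 400 cells/well, exposed to compounds plus 20 nM camptothecin for at least 48 h at 37 C; viability read as ATP content by CellTiter-Glo luminescence.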
PLK1 PBD block: qHTS for Inhibitors of PLK1-PDB (polo-like kinase 1 - polo-box domain): Primary Screen; Plk1 PBD binding of FITC phosphopeptide, fluorescence polarization; Serine/threonine-protein kinase PLK1 (Homo sapiens), P53350; AID 720504, 2013; actives 2.8% (n = 360,000); Potency, µM, for the others: max response, negative = inhibition, hits mostly inhibitors; note: series mostly up to about 57 µM; nearly all actives have a fitted effect of over 65% in size
Target sequence (P53350 whole entry, looked up, the tested form may be a part): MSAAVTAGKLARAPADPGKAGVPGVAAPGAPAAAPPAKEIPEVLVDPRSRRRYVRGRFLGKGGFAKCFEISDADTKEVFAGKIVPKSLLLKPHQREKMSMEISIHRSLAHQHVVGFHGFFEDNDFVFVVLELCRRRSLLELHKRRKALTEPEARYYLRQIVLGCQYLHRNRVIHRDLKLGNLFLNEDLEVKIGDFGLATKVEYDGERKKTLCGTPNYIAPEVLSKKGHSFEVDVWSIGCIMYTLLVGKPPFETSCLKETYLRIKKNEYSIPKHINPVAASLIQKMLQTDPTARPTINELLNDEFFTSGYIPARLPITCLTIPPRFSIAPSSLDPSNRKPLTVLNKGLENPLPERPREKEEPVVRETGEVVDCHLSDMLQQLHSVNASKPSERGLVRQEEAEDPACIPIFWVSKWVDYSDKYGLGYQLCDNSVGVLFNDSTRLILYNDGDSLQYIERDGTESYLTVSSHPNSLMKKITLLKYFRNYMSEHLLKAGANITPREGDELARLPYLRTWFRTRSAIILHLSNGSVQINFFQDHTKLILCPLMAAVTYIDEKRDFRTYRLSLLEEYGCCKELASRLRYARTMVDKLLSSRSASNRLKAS
VDR inh: Inhibitors of the vitamin D receptor (VDR): qHTS; actives 0.93% (n = 400,000); AID 504847, 2011; VDR-SRC2-3 peptide fluorescence polarization, 2 h; Potency, µM, for inactives: max response, negative = inhibition, hits mostly inhibitors
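Fluorescence polarization assay of small-molecule disruption of VDR binding to coregulator peptide SRC2-3. Compounds and controls pin-transferred, then read after 2 h incubation at ambient room temperature.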
TDP1 cell noCPT: qHTS for Inhibitors of human tyrosyl-DNA phosphodiesterase 1 (TDP1): qHTS in cells in absence of CPT | DT40 Tdp1-/- hTDP1 cells, no CPT, ATP luminescence, 48 h | Potency, µM (highest dose often 46.2 µM), without a hit: at the top dose activity change, negative = growth inhibition, usual class: inhibitors | actives 15% (n = 420,000); note: nearly all actives have a fitted effect of over 55% in size
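Camptothecin absent (DMSO only). Human TDP1-complemented DT40 knockout cells, 400 cells/well, 37 °C for minimum 48 hr; ATP measured via CellTiter-Glo, 30 min dark incubation, luminescence.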
Starred values were filed as active, the others as inactive; ? = inconclusive; nt = no result shown; [ ] = dose if it differs, or a comment. Calls come from the whole dose curve; as a rule, active = well fitted curve in the direction sought with a large enough effect; inconclusive = small, poorly fitted or top-dose-only effect, or another doubt; inactive = no such curve, though single readings can be large; an effect the other way counts as inactive or inconclusive. % is set by controls: 0 for no effect and ±100 for the full control effect; potency is the fitted concentration of half-maximal effect.

SMILES	GCN5L2 inh	TDP1 block	TDP1 cell CPT	PLK1 PBD block	VDR inh	TDP1 cell noCPT
O=C(COc1ccc(-c2nnc(N3CCCCC3)c3ccccc23)cc1)N1CCCCC1	0.2%	2.5%	?	-11.1%	22.3%	16.4µM*
COc1ccccc1N1CCN(c2nc(CNC(=O)c3cc(C)oc3C)nc3ccccc23)CC1	nt	nt	-19.9%[9.04 µM]	nt	nt	?
COc1cc(/C=C/C(=O)OCC(=O)NCc2ccco2)ccc1O	-2.6%	-3.5%	20.6µM*	-7.5%	-14.0%	16.4µM*
CC(C)NC(=O)c1cc(C2CCCCN2C(=O)c2ccc(Cl)cc2)on1 (stereo not given)	nt	nt	-29.3%	-24.1%	nt	-11.4%
CCOC(=O)C1CCCN(c2ncnc3c2oc2ccccc23)C1 (stereo not given)	-3.1%	-1.0%	?	-0.8%	-4.0%	13µM*
COc1cc(/C=N\Nc2ccc([N+](=O)[O-])cc2)ccc1OCC(=O)Nc1ccc(C)c(C)c1	?	7.9%	?	13.7%	-14.4%	18.4µM*
CC1CCCC(NC(=O)C2CCCN2S(=O)(=O)c2cccc3nsnc23)C1C (stereo not given)	-8.3%	0.0%	?	-4.0%	-15.0%	14.6µM*
CC1(Oc2ccc3ccccc3c2)CCN(Cc2ccc(OC(F)(F)F)cc2)C1 (stereo not given)	nt	nt	-24.6%	3.4%	nt	-23.9%
CC(=O)N1CCc2cc(S(=O)(=O)CCC(=O)NCc3ccc(Cl)cc3)ccc21	28.0%	2.8%	?	-13.3%	-1.5%	20.6µM*
O=C(CCCCCNC(=O)c1ccccc1Br)N=Nc1c(O)[nH]c2ccccc12	-1.9%	?	20.6µM*	-7.7%	0.6%	?
Cc1ccccc1CNC(=O)CN1C(=O)CCCc2ccccc21	-10.4%	6.2%	-7.1%	nt	3.8%	-16.5%
C[C@@H]1COC(=O)[C@H](Cc2ccc(F)cc2)CC/C=C\C[C@@H](CC(=O)NCCO)C(=O)N1	-2.7%	-0.2%	1.0%	-2.8%	-7.7%	-6.5%
COCC(=O)N1CCC2(CCCN(c3ccccn3)C2)CC1	0.0%	nt	?	nt	-4.9%	-9.3%
CC(Oc1ccc(Cl)cc1)C(=O)Nc1sccc1C(N)=O (stereo not given)	-9.1%	3.7%	?	8.1%	-22.9%	16.4µM*
Cc1c(O)ccc2c(CN(C)Cc3ccccc3)cc(=O)oc12	-6.3%	nt	?	0.4%	-16.4%	18.4µM*
Cc1cc(Cl)ccc1NC(=S)NCc1ccc(Cl)cc1	2.6%	-2.6%	?	0.3%	-6.1%	23.1µM*
Cc1nn(C)c2c1c(C(F)(F)F)cc(=O)n2CC(=O)NCc1ccc(OC(C)C)cc1	0.8%	8.4%	-26.1%	nt	10.9%	?
O=C(Nc1ccc2nn(-c3ccc(Cl)cc3)nc2c1)c1cc2ccccc2o1	-1.4%	-12.8%[12.3 µM]	0.1%	nt	-7.2%	-9.8%
Nc1cc2c3c(cccc3c1)C(=O)N(CCN1CCCC1)C2=O	-21.2%	4.7%	0.731µM*	?	0.4%	1.16µM*
CC#CCN1c2ccccc2[C@]23C[C@@H](C(=O)OC)N(S(=O)(=O)c4ccc([N+](=O)[O-])cc4)C2=NC(C(=O)OC)=C(C(=O)OC)[C@H]13	nt	11.9%[12.3 µM]	nt	nt	nt	nt
C=CCN1C(=O)/C(=C\c2ccc(Cl)cc2)N=C1SCC(=O)NC1CCCCC1	-12.3%	0.0%	-4.7%	-3.7%	10.8%	-16.2%
Cn1c(-c2csc(-c3ccccc3)n2)n[nH]c1=S	22.1%	5.5%	?	-26.3%	-9.2%	?
O=C(O)CN1C(=O)C(=O)N(Cc2ccc(C(F)(F)F)cc2)C1=O	28.2%	nt	3.9%	-6.5%	-11.4%	15.4%
CCOC(=O)C1=CN(Cc2cccc(F)c2)S(=O)(=O)N(CC)C1c1ccc(Br)cc1F (stereo not given)	-7.4%	-2.4%[56.1 µM]	?	-10.7%	-5.5%	?
COc1cc(OC)nc(Nc2nc(C(N)c3ccccc3Cl)cs2)n1 (stereo not given)	nt	nt	?	-8.3%	nt	25.9µM*
SMILES	GCN5L2 inh	TDP1 block	TDP1 cell CPT	PLK1 PBD block	VDR inh	TDP1 cell noCPT
OCCN1CCN(c2ncnc3c2sc2nc(N4CCOCC4)c4c(c23)CCC4)CC1	-6.4%	2.9%	?	-6.1%	-0.2%	20.6µM*
O=C1CC[C@@H](CN(Cc2ccccc2)Cc2cn[nH]c2-c2cc3ccccc3o2)N1	-5.2%	8.1%	25.9µM*	4.3%	18.2%	16.4µM*
Cc1cc(C(=O)NC(=S)Nc2ccccc2N2CCCC2)ccc1[N+](=O)[O-]	-26.2%	6.5%	7.5%	0.6%	-15.1%	-29.1%
CC(=O)Nc1ccc(S(=O)(=O)Nc2ccccc2N2CCOCC2)cc1	-4.1%	0.0%	-29.1%	-12.7%	0.6%	-19.7%
CC(C)CCNC(=O)c1nn(C)c2c1CSc1ccccc1-2	-2.5%	5.7%	?	nt	2.9%	18.4µM*
COc1ccc(CNC(=O)c2cc3c(=O)oc4ccc(C)cc4c3s2)c(OC)c1	-6.2%	1.2%	5.2%	nt	-25.9%	-24.5%
COc1cccc(NC(=O)Nc2nnc(-c3ccccc3SCc3ccccc3)s2)c1	0.1%	-3.0%	?	-12.5%	9.4%	?
CCOc1ccc(CCNC(=O)c2nn(C)c3c2CSc2ccccc2-3)cc1	-5.1%	8.6%	16.4µM*	nt	3.3%	?
Cc1ccc(-c2nc3cnccn3c2Nc2c(C)cccc2C)o1	-21.6%	2.5%	5.8µM*	?	?	10.3µM*
